From PubChem BioAssay AID1159580 (chemical genetic matrix, 2015)
Where “and” joins values, the source holds several entries; their conditions need not be identical. Equal values may be shown once. The campaign covered roughly 5,500 compounds. About 2,000 (36%) were called active. Not shown: some 18% with an inconclusive outcome. No stated cut-off is given here; in the data, active means normalized growth mostly below about 0.91 (no sharp cut-off); inconclusive means no clear call, values can overlap the other calls; inactive means mostly above about 0.92. Some of the results follow.

Assay: chemical genetic growth profiling, strain panel (AID 1159580);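 further: tested at 20 µM; growth read once vehicle control cultures reached saturation at 30 °C; 1 = growth at the plate median or of vehicle wells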
Conditions: S. cerevisiae deletion strains, growth OD

Measured: normalized growth

NNc1nncc2ccccc12
inactive: locus YAL013W, strain DEP1, stronger effect = lower value 1.01 | locus YAL021C, strain ccr4, stronger effect = lower value 0.991 | locus YAL026C, strain drs2, stronger effect = lower value 0.973 | locus YAL030W, strain snc1, stronger effect = lower value 1 | locus YAL040C, strain CLN3, stronger effect = lower value 0.995 | locus YBL061C, strain skt5, stronger effect = lower value 0.993 | locus YBR009C, strain hhf1, stronger effect = lower value 0.983 | locus YBR021W, strain FUR4, stronger effect = lower value 0.973 | locus YBR023C, strain chs3, stronger effect = lower value 0.986 | locus YBR171W, strain sec66, stronger effect = lower value 0.997 | locus YBR229C, strain ROT2, stronger effect = lower value 1.01 | locus YBR231C, strain swc5, stronger effect = lower value 0.981 | locus YBR279W, strain paf1, stronger effect = lower value 0.996 | locus YCL011C, strain gbp2, stronger effect = lower value 0.973 | locus YCL016C, strain dcc1, stronger effect = lower value 0.969 | locus YCL029C, strain bik1, stronger effect = lower value 1 | locus YCL061C, strain MRC1 (second series), stronger effect = lower value 1 | locus YCL061C, strain MRC1, stronger effect = lower value 0.988 | locus YCL069W, strain vba3, stronger effect = lower value 1 | locus YCR088W, strain abp1, stronger effect = lower value 0.999 | locus YDL005C, strain med2, stronger effect = lower value 0.992 | locus YDL035C, strain GPR1, stronger effect = lower value 1.02 | locus YDL040C, strain nat1, stronger effect = lower value 1.01 | locus YDL074C, strain BRE1, stronger effect = lower value 0.997 | locus YDL101C, strain DUN1, stronger effect = lower value 1 | locus YDL134C, strain PPH21, stronger effect = lower value 1.01 | locus YDL185W, strain tfp1, stronger effect = lower value 0.999 | locus YDL192W, strain arf1, stronger effect = lower value 0.999 | locus YDR001C, strain nth1, stronger effect = lower value 0.997 | locus YDR069C, strain doa4, stronger effect = lower value 1.02 | locus YDR101C, strain arx1, stronger effect = lower value 1.01 | locus YDR137W, strain rgp1, stronger effect = lower value 1.02 | locus YDR150W, strain NUM1, stronger effect = lower value 1 | locus YDR159W, strain sac3, stronger effect = lower value 1.03 | locus YDR162C, strain NBP2, stronger effect = lower value 1.01 | locus YDR195W, strain ref2 1.06 | locus YDR297W, strain sur2, stronger effect = lower value 1.02 | locus YDR318W, strain mcm21, stronger effect = lower value 0.984 | locus YDR334W, strain swr1, stronger effect = lower value 0.986 | locus YDR335W, strain msn5, stronger effect = lower value 1.02 | locus YDR363W, strain ESC2, stronger effect = lower value 0.997 | locus YDR388W, stronger effect = lower value 0.993 | locus YDR392W, strain spt3, stronger effect = lower value 0.878 | locus YDR502C, strain sam2, stronger effect = lower value 0.986 | locus YEL003W, strain gim4, stronger effect = lower value 0.989 | locus YEL037C, strain rad23, stronger effect = lower value 1 | locus YEL061C, strain CIN8 (second series), stronger effect = lower value 1 | locus YEL061C, strain CIN8, stronger effect = lower value 1 | locus YER002W, strain NOP16, stronger effect = lower value 0.995 | locus YER015W, strain faa2, stronger effect = lower value 0.978 | locus YER016W, strain bim1, stronger effect = lower value 1 | locus YER110C, stronger effect = lower value 0.993 | locus YER111C, strain swi4, stronger effect = lower value 0.986 | locus YER155C, strain BEM2 (second series), stronger effect = lower value 0.947 | locus YER155C, strain BEM2, stronger effect = lower value 1.02 | locus YER167W, strain BCK2, stronger effect = lower value 1.01 | locus YFR010W, strain ubp6, stronger effect = lower value 0.985 | locus YGL078C, strain dbp3, stronger effect = lower value 0.999 | locus YGL086W, strain mad1, stronger effect = lower value 0.996 | locus YGL167C, strain pmr1, stronger effect = lower value 0.995 | locus YGL173C, strain kem1, stronger effect = lower value 0.99 | locus YGL227W, strain vid30, stronger effect = lower value 0.999 | locus YGL240W, strain doc1, stronger effect = lower value 1 | locus YGL248W, strain PDE1, stronger effect = lower value 0.99 | locus YGL253W, strain hxk2, stronger effect = lower value 1.01 | locus YGR135W, strain pre9, stronger effect = lower value 0.96 | locus YGR252W, strain gcn5, stronger effect = lower value 0.941 | locus YHR013C, strain ard1, stronger effect = lower value 0.986 | locus YHR027C, strain rpn1, stronger effect = lower value 1 | locus YHR030C, strain SLT2, stronger effect = lower value 1 and 1.02 | locus YHR079C, strain IRE1 (second series), stronger effect = lower value 0.993 | locus YHR079C, strain IRE1, stronger effect = lower value 1.01 | locus YHR094C, strain hxt1, stronger effect = lower value 0.997 | locus YHR129C, strain ARP1, stronger effect = lower value 0.997 | locus YHR142W, strain chs7, stronger effect = lower value 0.997 | locus YHR200W, strain rpn10, stronger effect = lower value 0.997 | locus YIL066C, strain RNR3, stronger effect = lower value 1 | locus YIL073C, strain SPO22, stronger effect = lower value 0.992 | locus YIL125W, strain kgd1, stronger effect = lower value 1.01 | locus YIR030C, strain dcg1, stronger effect = lower value 0.996 | locus YJL092W, strain hpr5, stronger effect = lower value 0.988 | locus YJL095W, strain BCK1 (second series), stronger effect = lower value 0.999 | locus YJL095W, strain BCK1, stronger effect = lower value 0.971 and 0.995 | locus YJL115W, strain asf1, stronger effect = lower value 0.996 | locus YJL129C, strain trk1, stronger effect = lower value 0.994 | locus YJL134W, strain LCB3, stronger effect = lower value 1 | locus YJL154C, strain vps35, stronger effect = lower value 0.998 | locus YJL164C, strain tpk1, stronger effect = lower value 0.993 | locus YJL166W, strain qcr8, stronger effect = lower value 1 | locus YJL168C, strain set2, stronger effect = lower value 0.989 | locus YJL187C, strain SWE1 (second series), stronger effect = lower value 1 | locus YJL187C, strain SWE1, stronger effect = lower value 1.01 | locus YJR043C, strain POL32, stronger effect = lower value 1
